Experimental findings from PubChem BioAssay are described below.

Several values for one entry are separate records, joined by “and”; a condition that tells them apart may be missing. Equal values may be shown once. Activity calls are given as the source filed them. Unless noted, how the calls were made is not given here.

A short description of assay [1]: Cy5 fluorescence interference with SSB-bound oligo, artefact control for HCV NS3 helicase inhibitor project, biochemical, NIH Clinical Collection, E. coli SSB (AID 743268).
Assay [2] concerns Hepatitis C virus NS3 helicase. The assay can be described thus: HCV NS3 helicase inhibitors, primary screen, biochemical, fluorescence polarization, NIH Clinical Collection (AID 743270). As to conditions: NS3 helicase binding to Cy5-dT15 DNA, stronger effect = higher value, concentration not given here.
Assay [3] concerns the target Single-stranded DNA-binding protein (Escherichia coli (strain K12)) (UniProt P0AGE0). The assay can be described thus: E. coli SSB displacement from DNA, counter-screen for HCV NS3 helicase inhibitor project, biochemical, fluorescence polarization, NIH Clinical Collection (AID 743271; in the data active means inhibition above about 28%). As to conditions: stronger effect = higher value, concentration not given here.
A short description of assay [4]: fluorescence interference in NS3h assay format, artefact control for HCV NS3 helicase inhibitor project, biochemical, NIH Clinical Collection (AID 743272).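 Further: HCV NS3 helicase with a Cy5 labelled single stranded DNA probe.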 As to conditions: fluorescence interference counterscreen, stronger effect = lower value.
The test system of assay [5] is Neuropilin-2 / VEGF-C interaction (human). The assay can be described thus: inhibitors of NRP2–VEGF-C binding, biochemical, microplate binding format, z-score (AID 743281). As to conditions: microplate NRP2/VEGF-C binding assay; stronger effect = lower value.
Assay [6] can be described thus: stimulators of nuclear beta-catenin in C2C12, primary screen, imaging, WNT3A-conditioned medium, mouse C2C12, NPC library (AID 1117326; in the data active means nuclear beta-catenin stimulation mostly above about 4.2%, no sharp cut-off; inactive means mostly below about 10%). As to conditions: stronger effect = higher value.
In assay [7] the test system is Hepatitis C virus NS3 helicase. Briefly: HCV NS3 helicase inhibitors, primary screen, biochemical, fluorescence polarization, LOPAC1280 library (AID 687035; in the data active means inhibition above about 37%). As to conditions: Purified HCV NS3 helicase, Cy5-dT15 ssDNA binding fluorescence polarization; stronger effect = higher value; concentration not given here.
A short description of assay [8]: Cy5 fluorescence quenching or enhancement artefacts, artefact control for HCV NS3 helicase inhibitor project, biochemical, LOPAC1280 (AID 687037). As to conditions: Cy5-DNA-NS3h complex fluorescence interference counterscreen.

With `CC[C@@]1(O)C(=O)OCc2c1cc1n(c2=O)Cc2cc3c(CN(C)C)c(O)ccc3nc2-1`, the fluorescence ratio is 1.05 (inactive) in assay [1] and 1.02 (inactive) in assay [4]. Moreover, the inhibition in assay [2] was 1.98% (inactive); in assay [3], 3.75% (inactive). The z-score in assay [5] was 1.52 (inactive). Moreover, the nuclear beta-catenin stimulation is 55.8% (active) in assay [6] (at 10 µM) and 20.6% in assay [6] (stimulation, at 2 µM).

Take `CC(C)COCC(CN(Cc1ccccc1)c1ccccc1)N1CCCC1` (configuration not stated): the inhibition in assay [7] was 0% (inactive). For the same molecule, in assay [8], the fluorescence ratio (interference) is 1 (inactive). For the same molecule, the nuclear beta-catenin stimulation in assay [6] (at 10 µM) is 0.1% (inactive); in assay [6] (stimulation, at 2 µM) it was -1.8%.

As for `C[C@]12C[C@H](O)[C@H]3[C@@H](CCC4=CC(=O)CC[C@@]43C)[C@@H]1CC[C@@H]2C(=O)CO`, the figures for the inhibition in assay [7], in assay [2] and in assay [3] were 0% (inactive), -1.97% (inactive) and 1.97% (inactive), respectively. Also, the fluorescence ratio (interference) in assay [8] is 1 (inactive). In addition, the fluorescence ratio is 1.01 (inactive) in assay [1] and 0.99 (inactive) in assay [4]. Further, the nuclear beta-catenin stimulation was 0% (inactive) in assay [6] (at 10 µM) and -1.4% in assay [6] (stimulation, at 2 µM).

As to `CS(=O)(=O)Nc1ccc([N+](=O)[O-])cc1Oc1ccccc1`, the inhibition in assay [7] is -3% (inactive). Moreover, the fluorescence ratio (interference) in assay [8] is 1 (inactive). In addition, the nuclear beta-catenin stimulation in assay [6] (at 10 µM) was 0.4% (inactive); in assay [6] (stimulation, at 2 µM), -0.6%.

For the molecule `CC(C)NCC(O)COc1ccc(CCOCC2CC2)cc1` (configuration not stated), the inhibition in assay [7] was -6% (inactive); in assay [2], 5.94% (inactive); in assay [3], 3.75% (inactive). For the same molecule, in assay [8], the fluorescence ratio (interference) was 0.9 (inactive). Further, the fluorescence ratio in assay [1] is 1.03 (inactive); in assay [4] it was 0.95 (inactive). The z-score in assay [5] was -0.0183 (inactive). Also, the nuclear beta-catenin stimulation is 3.6% (inactive) in assay [6] (at 10 µM) and 3.7% in assay [6] (stimulation, at 2 µM).

As to `COc1cc2nc(N3CCN(C(=O)C4CCCO4)CC3)nc(N)c2cc1OC` (configuration not stated), the inhibition is -3% (inactive) in assay [7]; 0.4% (inactive) and -6.82% (inactive) in assay [2]; -3.18% (inactive) and 1.05% (inactive) in assay [3]. In assay [8], the fluorescence ratio (interference) is 1 (inactive). Further, the fluorescence ratio in assay [1] was 0.99 (inactive) and 1.03 (inactive); in assay [4], 0.95 (inactive) and 1.02 (inactive). Further, in assay [5], the z-score is -0.533 (inactive). Moreover, the nuclear beta-catenin stimulation in assay [6] (at 10 µM) was 0.8% (inactive); in assay [6] (stimulation, at 2 µM), 1.4%.

For `NCCCC(=O)O`, in assay [8], the fluorescence ratio (interference) was 1 (inactive). The nuclear beta-catenin stimulation in assay [6] (at 10 µM) was 2.4% (inactive); in assay [6] (stimulation, at 2 µM) it was 1.9%.

With `NS(=O)(=O)c1cc(C(=O)O)c(NCc2ccco2)cc1Cl`, the fluorescence ratio in assay [1] is 0.95 (inactive); in assay [4] it was 0.89 (inactive). Besides, the nuclear beta-catenin stimulation in assay [6] (at 10 µM) is 0.5% (inactive); in assay [6] (stimulation, at 2 µM), 1.3%.

On to `COc1cccc2c1C(=O)c1c(O)c3c(c(O)c1C2=O)C[C@@](O)(C(=O)CO)C[C@@H]3O[C@H]1C[C@H](N)[C@H](O)[C@H](C)O1`, for which the results for the fluorescence ratio in assay [1] and in assay [4] were 0.07 (active) and 0.4 (active), respectively. The figures for the inhibition in assay [2] and in assay [3] were 7.52% (inactive) and 90% (active), respectively. For the same molecule, in assay [5], the z-score was 0.436 (inactive). For the same molecule, the nuclear beta-catenin stimulation in assay [6] (at 10 µM) is 28.9% (inactive); in assay [6] (stimulation, at 2 µM), 27.7%.

Turning to `CCn1cc(C(=O)O)c(=O)c2cc(F)c(N3CCNC(C)C3)c(F)c21` (configuration not stated), the inhibition in assay [7] is -1% (inactive). Moreover, the fluorescence ratio (interference) in assay [8] is 1 (inactive). Moreover, the nuclear beta-catenin stimulation was 1.8% (inactive) in assay [6] (at 10 µM) and 1.2% in assay [6] (stimulation, at 2 µM).

Regarding `CC(=O)NS(=O)(=O)c1ccc(N)cc1`, the fluorescence ratio in assay [1] is 1.03 (inactive); in assay [4] it was 1.01 (inactive). In addition, the inhibition is -5% (inactive) in assay [2] and -5.05% (inactive) in assay [3]. The nuclear beta-catenin stimulation in assay [6] (at 10 µM) is -0.3% (inactive); in assay [6] (stimulation, at 2 µM), -0.1%.

For the molecule `Cc1ncc([N+](=O)[O-])n1CCO`, the fluorescence ratio in assay [1] was 0.95 (inactive); in assay [4] it was 0.88 (inactive). For the same molecule, the inhibition was -2.77% (inactive) in assay [2] and 4.52% (inactive) in assay [3]. Further, in assay [5], the z-score was -0.317 (inactive). Besides, the nuclear beta-catenin stimulation in assay [6] (at 10 µM) was -0.2% (inactive); in assay [6] (stimulation, at 2 µM) it was 0.7%.

On to `CN1CCC(=C2c3ccccc3CC(=O)c3sccc32)CC1`, for which the figures for the inhibition in assay [7], in assay [2] and in assay [3] were -3% (inactive), -6.33% (inactive) and -0.39% (inactive), respectively. Besides, the fluorescence ratio (interference) in assay [8] was 1 (inactive). Besides, the fluorescence ratio in assay [1] was 0.97 (inactive); in assay [4], 0.93 (inactive). In addition, the z-score in assay [5] was -0.206 (inactive). Besides, the nuclear beta-catenin stimulation is 1.3% (inactive) in assay [6] (at 10 µM) and -1.2% in assay [6] (stimulation, at 2 µM).

For `COc1ccc(CN(CCN(C)C)c2ccccn2)cc1`, the inhibition in assay [7] is 3% (inactive). Further, the fluorescence ratio (interference) in assay [8] is 1 (inactive). Also, the nuclear beta-catenin stimulation in assay [6] (at 10 µM) was 0.1% (inactive); in assay [6] (stimulation, at 2 µM), 7.7%.

`CN1CCC(=C2c3ccccc3C=Cc3ccccc32)CC1`: the inhibition in assay [7] is -1% (inactive); in assay [2] it was -2.84% (inactive); in assay [3], -0.39% (inactive). Moreover, in assay [8], the fluorescence ratio (interference) was 1 (inactive). Also, the figures for the fluorescence ratio in assay [1] and in assay [4] were 0.97 (inactive) and 0.96 (inactive), respectively. Also, the z-score in assay [5] is -0.162 (inactive). The nuclear beta-catenin stimulation was 3.3% (inactive) in assay [6] (at 10 µM) and 1.3% in assay [6] (stimulation, at 2 µM).

Consider `COc1ccccc1OCC(O)CN1CCN(CC(=O)Nc2c(C)cccc2C)CC1` (configuration not stated), for which the inhibition is -7% (inactive) in assay [7], -3.56% (inactive) in assay [2] and -4.72% (inactive) in assay [3]. For the same molecule, the fluorescence ratio (interference) in assay [8] was 0.9 (inactive). Further, the figures for the fluorescence ratio in assay [1] and in assay [4] were 1.02 (inactive) and 0.9 (inactive), respectively. For the same molecule, the z-score in assay [5] was 0.514 (inactive). The nuclear beta-catenin stimulation in assay [6] (at 10 µM) was 2.5% (inactive); in assay [6] (stimulation, at 2 µM), 1.4%.

Take `CN1CCN(C2=Nc3ccccc3Oc3ccc(Cl)cc32)CC1`: the inhibition in assay [7] is -3% (inactive); in assay [2], 1.19% (inactive); in assay [3], 2.21% (inactive). Besides, the fluorescence ratio (interference) in assay [8] is 1 (inactive). Further, the fluorescence ratio in assay [1] is 0.97 (inactive); in assay [4] it was 0.92 (inactive). Further, the z-score in assay [5] is -0.0658 (inactive). For the same molecule, the nuclear beta-catenin stimulation is 1.4% (inactive) in assay [6] (at 10 µM) and -0.5% in assay [6] (stimulation, at 2 µM).

In the case of `COc1ccc(CC2c3cc(OC)c(OC)cc3CC[N+]2(C)CCC(=O)OCCCCCOC(=O)CC[N+]2(C)CCc3cc(OC)c(OC)cc3C2Cc2ccc(OC)c(OC)c2)cc1OC` (configuration not stated), the fluorescence ratio in assay [1] is 1.03 (inactive); in assay [4] it was 1.02 (inactive). For the same molecule, the inhibition in assay [2] was -1.09% (inactive); in assay [3], 1.97% (inactive). For the same molecule, the call in assay [5] was inactive. In addition, the nuclear beta-catenin stimulation is 21.5% (inactive) in assay [6] (at 10 µM) and 0.3% in assay [6] (stimulation, at 2 µM).

With `CNC[C@H](O)c1ccc(O)c(O)c1`, the inhibition in assay [7] was -5% (inactive). Besides, in assay [8], the fluorescence ratio (interference) was 1 (inactive). The nuclear beta-catenin stimulation is 0.3% (inactive) in assay [6] (at 10 µM) and 0.2% in assay [6] (stimulation, at 2 µM).

Regarding `COCCc1ccc(OCC(O)CNC(C)C)cc1` (configuration not stated), in assay [7], the inhibition was 1% (inactive). The fluorescence ratio (interference) in assay [8] is 1 (inactive). Besides, the nuclear beta-catenin stimulation was 0.8% (inactive) in assay [6] (at 10 µM) and 1.6% in assay [6] (stimulation, at 2 µM).
